In the library only some 3.5% were active in any assay of this set; here they are far more common.
mHTT CaM bind: mHTT-calmodulin interaction abrogation | P42858 | AlphaScreen His-mHTT/GST-CaM binding, luminescence | inhibition, % at 15 µM | hit rate 3.6% among 190,000
Pf apPOL block: Pf-apPOL DNA polymerase inhibition; inhibition, % at 10 µM; Recombinant Pf-apPOL, molecular beacon fluorescence, 1.5 h; hit rate 0.25% among 210,000
A number is an active result. Rule as the data show it: active = inhibition above about 50%; inactive = the rest.

CCCCC[C@@H](C)N1C[C@@H](COCc2ccccc2)Oc2cc(N3CCC[C@H]3C(N)=O)ccc2S1(=O)=O was read as mHTT CaM bind inactive and Pf apPOL block inactive.
Screening Cc1ccc(Cl)c2c1C(=O)c1ccccc1C2=O returned mHTT CaM bind inactive and Pf apPOL block inactive.
COCCCN1C(=S)NC2c3cc([N+](=O)[O-])ccc3OC1(C)C2C (centres undefined) was read as mHTT CaM bind inactive and Pf apPOL block inactive.
Screening Cc1cc(S(=O)(=O)N=C2C=CC(=O)c3ccccc32)ccc1Cl returned mHTT CaM bind 90 and Pf apPOL block inactive.
CCOc1cc(/C=C2\C(=O)ON=C2C)cc(Br)c1OCc1ccc(C)cc1 was read as mHTT CaM bind 89 and Pf apPOL block inactive.
Cc1ccc(C(=O)Nc2ccc(NC(=O)c3ccccc3)c(Br)c2)cc1C was read as mHTT CaM bind inactive and Pf apPOL block inactive.
`COc1cccc(CN2CCc3nc(Nc4ccc5c(c4)OCCO5)ncc3C2)c1OC` gave mHTT CaM bind inactive and Pf apPOL block inactive.
Screening N#CC1=C(N)OC2=C(C(=O)CC(c3ccccc3)C2)C1c1c[nH]c2ccccc12 (centres undefined) returned mHTT CaM bind 58 and Pf apPOL block inactive.
For O=C(Cc1ccccc1F)N1CCC(COc2ccccc2C(=O)N2CCOCC2)CC1 the results were mHTT CaM bind inactive and Pf apPOL block inactive.
`O=C(Cc1cccc(F)c1)N1CCN(c2cc(-c3cccnc3)[nH]n2)CC1` gave mHTT CaM bind inactive and Pf apPOL block inactive.
`CCOc1cccc(CN2CCC(C(=O)NC(C)c3ccccc3)CC2)c1O` (centres undefined) gave mHTT CaM bind inactive and Pf apPOL block inactive.
Cc1ccc(-n2c(=O)n(CC(=O)NC(C)(C)C)c3cccnc32)cc1 was read as mHTT CaM bind inactive and Pf apPOL block inactive.
Screening O=C(Nc1ccc(C(=O)O)c(O)c1)c1cc2ccccc2c(=O)o1 returned mHTT CaM bind inactive and Pf apPOL block inactive.
Screening CC(C)C1C(=O)N(Cc2cn(Cc3ccco3)nn2)CCS(=O)(=O)N1Cc1ccc(-c2ccccc2)cc1 (centres undefined) returned mHTT CaM bind 73 and Pf apPOL block inactive.
Screening O=C(NCCc1ccccn1)c1cccc(N2CCNC(c3ccccc3)C2)n1 (centres undefined) returned mHTT CaM bind inactive and Pf apPOL block inactive.
For CC(O)(CNC(=O)C(=O)NCc1ccccc1Cl)c1cccs1 (centres undefined) the results were mHTT CaM bind inactive and Pf apPOL block inactive.
COc1cc(OC)c2c(-c3ccccc3)cc(=O)oc2c1C(CC(=O)N1CCOCC1)c1ccc(N(C)C)cc1 (centres undefined) was read as mHTT CaM bind 66 and Pf apPOL block inactive.
`Cc1ccc(N=C2C(=O)Nc3ccccc32)c(C)c1` gave mHTT CaM bind inactive and Pf apPOL block inactive.
Screening O=C1OC(c2ccc(Br)cc2)=N/C1=C\c1ccccc1I returned mHTT CaM bind inactive and Pf apPOL block inactive.
`CS(=O)(=O)N1CCN(c2ccc([N+](=O)[O-])c(NCc3ccc(Cl)cc3)c2)CC1` gave mHTT CaM bind 56 and Pf apPOL block inactive.
`O=C(NCC(O)c1ccc(C(F)(F)F)cc1)C(c1ccccc1)c1ccccc1` (centres undefined) gave mHTT CaM bind 86.2 and Pf apPOL block inactive.
Cn1cnnc1C1CCN(C(=O)C2COc3ccccc3O2)CC1 (centres undefined) was read as mHTT CaM bind inactive and Pf apPOL block inactive.
For C[C@@H]1C(c2cccc(Cl)c2)=NN(c2ccccc2)[C@H]1C(=O)N1CCOC1=O the results were mHTT CaM bind inactive and Pf apPOL block inactive.
`CCc1cc(C2CCCN2Cc2ccc(OC)c(OC)c2)on1` (centres undefined) gave mHTT CaM bind inactive and Pf apPOL block inactive.
Screening CCc1ccc(C(=O)N2CCC3(C2)C(=O)Nc2ccccc23)cc1 (centres undefined) returned mHTT CaM bind inactive and Pf apPOL block inactive.
For O=C(Nc1ccc2nc(-c3ccco3)c(-c3ccco3)nc2c1)N1CCOCC1 the results were mHTT CaM bind 76 and Pf apPOL block inactive.
`OCCCn1c(-c2ccc(Cl)s2)csc1=Nc1ccccc1` gave mHTT CaM bind inactive and Pf apPOL block inactive.
CCC(Sc1nc2n[nH]c(C)c2c(=N)n1-c1ccc(Cl)c(C)c1)C(=O)NCCOC (centres undefined) was read as mHTT CaM bind 52 and Pf apPOL block inactive.
Screening CC(C)CNC(=O)C1CC(=O)N(CCc2c[nH]c3ccc(Cl)cc23)C1 (centres undefined) returned mHTT CaM bind inactive and Pf apPOL block inactive.
`N=c1sc2ccccc2n1-c1ccccc1` gave Pf apPOL block inactive.
CCCCSc1nnc2c(n1)OC(c1ccncc1)Nc1ccccc1-2 (centres undefined) was read as mHTT CaM bind inactive and Pf apPOL block inactive.
`O=C(CCCS(=O)(=O)Cc1ccccc1)Nc1nc2c(s1)Cc1ccccc1-2` gave mHTT CaM bind inactive and Pf apPOL block inactive.
Screening O=C(NCc1cccc(F)c1)N1CCC(n2c(-c3ccco3)nc3cccnc32)C1 (centres undefined) returned mHTT CaM bind inactive and Pf apPOL block inactive.
`CC1(C)C(=O)N(Cc2ccc(Cl)cc2)C(=O)N1CC(O)Cn1ccnc1` (centres undefined) gave mHTT CaM bind inactive and Pf apPOL block inactive.
`COc1ccc(OC)c(NC(=O)c2cc3nc(-c4cccs4)cc(C(F)(F)F)n3n2)c1` gave mHTT CaM bind inactive and Pf apPOL block inactive.
Screening COc1ccc(CN2CC(C(=O)Nc3ccc(F)cc3)CC2=O)cc1 (centres undefined) returned mHTT CaM bind inactive and Pf apPOL block inactive.
CCOC(CNC(=O)c1ccc(N2CCc3ccccc32)c([N+](=O)[O-])c1)OCC was read as mHTT CaM bind 56.0 and Pf apPOL block inactive.
Screening N#CC1=C(N)Oc2n[nH]c(-c3ccccn3)c2C1c1ccc([N+](=O)[O-])s1 (centres undefined) returned mHTT CaM bind 99.0 and Pf apPOL block inactive.
For Cc1ccc(N(C)S(=O)(=O)c2ccc3[nH]cc(C(=O)N4CCC(C)CC4)c(=O)c3c2)cc1C the results were mHTT CaM bind inactive and Pf apPOL block inactive.
`COc1ccc(C2C(=C(O)c3ccc(Br)cc3)C(=O)C(=O)N2C)cc1OC` (centres undefined) gave mHTT CaM bind inactive and Pf apPOL block inactive.
`Cc1cc(C)cc(N2CC(C(=O)NC(C)C)CC2=O)c1` (centres undefined) gave mHTT CaM bind inactive and Pf apPOL block inactive.
O=C(C(c1ccccc1)c1ccccc1)N1CCN(c2ccc(F)cc2)CC1 was read as mHTT CaM bind 64 and Pf apPOL block inactive.
`Cc1ccc(C(=O)Nc2ccc3c(c2)OCO3)cc1` gave mHTT CaM bind inactive and Pf apPOL block inactive.
`O=[N+]([O-])c1ccc(O)c(C=Nc2ccc(Nc3ccccc3)cc2)c1` gave mHTT CaM bind inactive and Pf apPOL block inactive.
O=c1[nH]c(=O)n(-c2ccccc2F)c(O)c1C=C1C=Nc2ccc(Br)cc21 was read as mHTT CaM bind 100 and Pf apPOL block inactive.

Screening results from PubChem.
